Growth data for 13 compounds are collected here from PubChem BioAssay (NCI).

The structures appear in SMILES notation. Compounds without any hit were thinned out: in the full panel of roughly 83,000, 20% have a hit.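 The test compound was applied at a single concentration to cells in 96-well plates for 48 hours, and percent growth was recorded.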 A number with no mark means an inactive call. Activity calls are given as the source filed them. Rule for the calls: active = growth percent below 10; inactive = the rest.

Holding throughout (test): NCI-60 one-dose screen, 48 h (100 = growth as untreated, 0 = no growth, -100 = all killed)
Conditions in all cases: 10 µM unless noted

The test system of experiment [1] is NCI-H23 lung.
For experiment [2], the system named is NCI-H226 lung.
The test system of experiment [3] is NCI-H322M lung.
Experiment [4] concerns HOP-62 NSCLC.
In experiment [5] the test system is NCI-H460 lung.
Experiment [6] concerns HOP-92 NSCLC.
Experiment [7] relates to NCI-H522 lung.
Experiment [8] concerns A549/ATCC NSCLC.
For experiment [9], the system named is 786-0 renal.
In experiment [10] the test system is COLO 205 colon.

With `Oc1ccc(-c2nnc(SCc3ccc(O)c4ncccc34)o2)cc1`, the growth in experiment [1] is 13.4%; in [2] it was 8.78% (active); in experiment [3], 19.8%; in experiment [4], 13.9%; in experiment [5] it was 2.22% (active); in experiment [6] it was -15.9% (active). Further, the growth in experiment [7] was 11.4%; in experiment [8] it was 15.2%; in experiment [9], 20.5%; in experiment [10], 46.2%.
Regarding `Cn1cc(-c2nnc(N)nc2-c2cn(C)c3ccc(F)cc23)c2cc(F)ccc21`, the growth in experiment [1] was 101%; in experiment [2], 97.4%; in [3], 101%; in experiment [4], 90.7%; in [5] it was 102%; in experiment [6], 116%. Besides, the growth is 73.2% in experiment [7], 77.2% in [8], 86.1% in [9] and 107% in [10].
Take `COc1cc(-c2noc(C[C@@H](NC(=O)OCc3ccccc3)C(C)C)n2)cc(OC)c1OC`: the growth was 96.9% in [1]; 101% in [2]; 92.3% in experiment [3]; 94.4% in experiment [4]; 102% in experiment [5]; 88.3% in [6]. In addition, the growth is 92.1% in [7], 100% in [8], 101% in experiment [9] and 117% in experiment [10].
For the compound `Oc1ccc(CSc2nnc(-c3ccccc3)n2-c2ccccc2)c2cccnc12`, the growth in experiment [1] was 18.8%; in experiment [2], 19.8%; in experiment [3], 18.5%; in experiment [4] it was 11.1%; in [5], 1.36% (active); in experiment [6], -14.4% (active). Besides, the growth in experiment [7] is 12.6%; in experiment [8], 13%; in experiment [9] it was 18.7%; in [10], 61.7%.
With `Oc1ccccc1-c1nnc(SCc2ccc(O)c3ncccc23)n1-c1ccccc1`, the growth is 17.4% in [1]; 9% (active) in experiment [2]; 21.9% in experiment [3]; 13.6% in experiment [4]; 3.98% (active) in experiment [5]; -4.85% (active) in experiment [6]. Also, the growth in experiment [7] was -6.01% (active); in experiment [8], 9.34% (active); in experiment [9], 20.1%; in experiment [10], 34.5%.
With `C#CCOc1ccc(/C=N/Nc2nc(-c3cc(Cl)ccc3Cl)cs2)cc1`, the growth is 75.3% in [1]; 77.2% in experiment [2]; 105% in [3]; 104% in experiment [4]; 96.8% in [5]; 69.7% in [6]. For the same compound, the growth was 84.3% in [7], 103% in experiment [8], 107% in experiment [9] and 105% in [10].
As for `CC(C)(C)OC(=O)N1CCN(S(=O)(=O)/N=C2\NC(=O)NC2=C(Cl)Cl)CC1`, the growth is 91.8% in experiment [1]; 105% in experiment [2]; 98.9% in experiment [3]; 105% in [4]; 101% in [5]; 108% in experiment [6]. Also, the growth in experiment [7] is -52.4% (active); in [8], 103%; in experiment [9], 101%; in experiment [10], 86.3%.
Consider `O=C(CSc1ccc(-c2nc3ccccc3[nH]2)cn1)N1CCN(c2ccccc2F)CC1`, for which the growth in experiment [1] was 67.3%; in experiment [2] it was 59.6%; in experiment [3], 101%; in experiment [4], 89.8%; in [5], 88.5%; in experiment [6], 71.9%. The growth in experiment [7] is 52.4%; in experiment [8], 81.2%; in experiment [9], 95.4%; in [10], 79.7%.
Take `N#Cc1c(-c2ccccc2)cc(-c2c[nH]c3ccccc23)nc1-c1c[nH]c2ccccc12`: the growth in [1] was 95.6%; in experiment [2] it was 89.9%; in experiment [3], 105%; in experiment [4] it was 92.7%; in [5] it was 106%; in [6], 92.1%. In addition, the growth is 97.1% in experiment [7], 98.7% in [8], 102% in experiment [9] and 108% in [10].
In the case of `CN1CCN(c2ccc(NC(=O)Nc3ccc4c(ccn4-c4cccc(C(N)=O)n4)c3)cc2C(F)(F)F)CC1`, the growth is 72.5% in [1]; 83.6% in experiment [2]; 58.3% in experiment [3]; 63.2% in [4]; 87.2% in [5]; 119% in experiment [6]. For the same compound, the growth is 71.6% in [7], 51.8% in [8], 6.16% (active) in experiment [9] and 44.4% in [10].
For the compound `CCOC(=O)Nc1cccc(-n2cnc3cc(-c4ccc(O)cc4)ccc32)c1`, the growth was 32.3% in [1]; 33.3% in [2]; 47.3% in experiment [3]; 46.7% in [4]; 4.77% (active) in [5]; 116% in experiment [6]. The growth in experiment [7] was -12.7% (active); in [8], 28.3%; in experiment [9], 31.6%; in experiment [10] it was -4.06% (active).
`COc1cc2c3c(n(CCCNCC4CC4)c(=O)c2cc1OC)-c1cc2c(cc1C3=O)OCO2`: the growth was -52.6% (active) in experiment [1]; 61.9% in experiment [2]; 66.9% in [3]; -85.8% (active) in experiment [4]; -58.7% (active) in experiment [5]; 90.8% in [6]. Besides, the growth in experiment [7] was -66.1% (active); in [8], -85.1% (active); in experiment [9] it was -98.2% (active); in [10], 38%.
`CCOC(=O)/C=c1\sc2n(c1=O)C1C(NN=2)N(CC)C(=O)N1CC` (stereo not given): the growth was 79.6% in [1]; 81.2% in experiment [2]; 78.9% in [3]; 71.6% in [4]; 37.8% in [5]; 75.3% in experiment [6]. Moreover, the growth is 33.3% in experiment [7], 62.1% in experiment [8], 63% in experiment [9] and 51.3% in [10].
